Values joined by “and” are separate entries in the source; they are usually repeats but may differ in a detail not shown here. Equal entries are not always repeated. Some compounds were tested as several samples or in several runs, with calls that do not always agree. Active and inactive are the calls of the source. How the source made its calls: active means hit-call score of the fitted dose curve at least 0.9, where 1 is the maximum; inactive means score below 0.9.
Experiments:
[1] = target: Transcription factor E2F1 (Homo sapiens) (UniProt Q01094); assay: ATG_E2F_CIS: Attagene CIS-FACTORIAL HepG2 Assay for human E2F Transcription Factor 1 (AID 2282935); details: HepG2 Attagene cis-reporter, E2F reporter RNA transcripts; actives raise or lower the signal
Sequence of Transcription factor E2F1 (Homo sapiens) (Q01094 whole entry, looked up): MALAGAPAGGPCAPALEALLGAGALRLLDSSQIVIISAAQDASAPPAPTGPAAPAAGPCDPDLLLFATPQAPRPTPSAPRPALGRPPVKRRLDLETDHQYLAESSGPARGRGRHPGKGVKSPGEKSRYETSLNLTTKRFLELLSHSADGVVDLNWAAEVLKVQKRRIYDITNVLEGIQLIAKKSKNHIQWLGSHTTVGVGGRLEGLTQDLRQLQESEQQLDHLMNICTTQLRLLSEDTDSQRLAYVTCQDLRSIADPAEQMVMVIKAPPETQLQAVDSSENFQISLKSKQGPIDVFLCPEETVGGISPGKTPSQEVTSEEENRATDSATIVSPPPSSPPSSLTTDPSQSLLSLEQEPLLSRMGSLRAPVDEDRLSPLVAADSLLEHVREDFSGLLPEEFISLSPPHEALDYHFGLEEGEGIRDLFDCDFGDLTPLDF
In short: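 Total RNA from 24 h-treated, reporter-transfected HepG2 cells undergoes DNase I treatment, oligo(dT) reverse transcription, PCR and 6-FAM primer extension before capillary electrophoresis.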

[2] = ATG_E_Box_CIS: Attagene CIS-FACTORIAL HepG2 Assay for human Enhancer Box (E-box) (AID 2282936); details: HepG2 E-box cis-reporter transcription, actives raise or lower the signal
In short: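 DMSO served as negative control and baseline for bidirectional fitting. Human hepatoma HepG2 cells, transiently transfected with cis-reporter constructs, were dosed 24 h; reporter mRNA read by RT-PCR and capillary electrophoresis.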

[3] = ATG_M_61_CIS: Attagene CIS-FACTORIAL HepG2 Assay for M61 Transcription Factor (Internal Marker) (AID 2282937); details: HepG2 Attagene CIS-FACTORIAL M61 internal marker reporter; actives raise or lower the signal
In short: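 Readout is reporter mRNA by RT-PCR, fluorescent primer extension and capillary electrophoresis, with gain or loss fitted relative to DMSO. Transfected HepG2 cells carrying endogenous-TF-driven cis reporters were exposed to chemicals for 24 hours.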

[4] = ATG_EGR_CIS: Attagene CIS-FACTORIAL HepG2 Assay for human Early Growth Response 1 (EGR1) (AID 2282938); details: HepG2 Attagene CIS-FACTORIAL EGR reporter mRNA; actives raise or lower the signal
In short: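 After 24 h compound exposure, RNA from reporter-transfected HepG2 cells was reverse-transcribed, PCR-amplified, fluorescently labelled and resolved by capillary electrophoresis. EGR1 reporter transcript changes, up or down, were fitted against DMSO, reflecting endogenous transcription-factor activity.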

[5] = ATG_M_19_CIS: Attagene CIS-FACTORIAL HepG2 Assay for M19 Transcription Factor (Internal Marker) (AID 2282939); details: HepG2 Attagene CIS-FACTORIAL M19 internal marker reporter; actives raise or lower the signal
In short: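 Chemical-treated HepG2 (24 h) with MRTU constructs; reporter transcripts detected by fluorescent RT-PCR fragment analysis on capillary electrophoresis. Internal background marker, DMSO as baseline.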

[6] = ATG_ERE_CIS: Attagene CIS-FACTORIAL HepG2 Assay for Estrogen Response Element (ERE) (AID 2282940); details: HepG2 ERE cis-reporter, Attagene RNA transcript; actives raise or lower the signal
In short: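 Human liver cells (HepG2) bearing transiently transfected, promoter-regulated reporter units were exposed 24 h. Reporter mRNA induction was detected by capillary electrophoresis of labelled RT-PCR products and fitted bidirectionally to DMSO.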

[7] = ATG_Ets_CIS: Attagene CIS-FACTORIAL HepG2 Assay for human Erythroblast Transformation Specific (ETS) (AID 2282941); details: HepG2 ETS cis-reporter transcription, actives raise or lower the signal
In short: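 Steps: transfect HepG2 with multiple reporter units; treat compound 24 h; isolate RNA, DNase-treat, reverse-transcribe; PCR-amplify, label with 6-FAM, digest with HpaI; separate by capillary electrophoresis. Activity fitted both directions versus DMSO.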

[8] = target: Hepatocyte nuclear factor 3-beta (Homo sapiens) (UniProt Q9Y261); assay: ATG_FoxA2_CIS: Attagene CIS-FACTORIAL HepG2 Assay for human Forkhead box A2 (FOXA2) (AID 2282942); details: HepG2 cis-reporter transcription factor activity, 24 h; actives raise or lower the signal
Sequence of Hepatocyte nuclear factor 3-beta (Homo sapiens) (Q9Y261 whole entry, looked up): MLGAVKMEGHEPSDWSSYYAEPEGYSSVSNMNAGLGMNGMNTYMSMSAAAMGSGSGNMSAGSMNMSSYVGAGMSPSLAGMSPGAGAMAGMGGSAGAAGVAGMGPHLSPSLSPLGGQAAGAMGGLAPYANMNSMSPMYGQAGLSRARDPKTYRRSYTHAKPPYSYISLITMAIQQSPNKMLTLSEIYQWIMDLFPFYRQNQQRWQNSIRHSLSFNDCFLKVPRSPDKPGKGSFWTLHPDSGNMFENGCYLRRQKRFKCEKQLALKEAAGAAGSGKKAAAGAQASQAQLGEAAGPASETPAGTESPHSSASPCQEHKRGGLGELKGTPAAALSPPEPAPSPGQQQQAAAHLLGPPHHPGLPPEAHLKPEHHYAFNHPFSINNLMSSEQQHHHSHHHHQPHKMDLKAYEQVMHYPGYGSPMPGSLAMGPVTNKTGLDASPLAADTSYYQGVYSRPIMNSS
In short: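 Endogenous transcription factor activity is captured via cis-element-driven reporter transcripts in transfected HepG2. Total RNA taken at 24 h post-dosing; labelled RT-PCR products resolved by capillary electrophoresis. Gain or loss fitted versus DMSO.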

[9] = ATG_FoxO_CIS: Attagene CIS-FACTORIAL HepG2 Assay for human Forkhead box O (FoxO) (AID 2282943); details: HepG2 Attagene cis-reporter, FoxO element, mRNA; actives raise or lower the signal
In short: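 Endogenous transcription factor activity read from multiplexed cis-promoter reporter transcripts in transiently transfected HepG2, 24 h after dosing. Reporter RNA measured via RT-PCR plus capillary electrophoresis of FAM-labeled products; gain or loss relative to DMSO.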

[10] = ATG_GATA_CIS: Attagene CIS-FACTORIAL HepG2 Assay for human GATA Binding Protein (AID 2282944); details: HepG2 GATA cis-element reporter, Attagene multiplex mRNA; actives raise or lower the signal
In short: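 Transfected cis-reporter HepG2 cells were treated with chemicals for 24 hours. Total RNA was then converted to cDNA, amplified with reporter-specific primers and analysed by fluorescent capillary electrophoresis, using DMSO-treated wells as baseline.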

[11] = ATG_GLI_CIS: Attagene CIS-FACTORIAL HepG2 Assay for human Zinc Finger Protein GLI1 (AID 2282945); details: HepG2, Attagene cis-factorial reporter mRNA, GLI element; actives raise or lower the signal
In short: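 Bidirectional curve fits relative to DMSO, using reporter mRNA levels from RT-PCR plus capillary electrophoresis. Cells were HepG2 transiently carrying cis-regulated reporter constructs, harvested 24 h after dosing.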

[12] = target: Bile acid receptor (Homo sapiens) (UniProt Q96RI1); assay: ATG_IR1_CIS: Attagene CIS-FACTORIAL HepG2 Assay for human Nuclear Receptor Subfamily 1 Group H Member 4 (NR1H4), IR1 submotif (AID 2282946); details: IR1 reporter transcription, actives raise or lower the signal
Sequence of Bile acid receptor (Homo sapiens) (Q96RI1 whole entry, looked up, the tested form may be a part): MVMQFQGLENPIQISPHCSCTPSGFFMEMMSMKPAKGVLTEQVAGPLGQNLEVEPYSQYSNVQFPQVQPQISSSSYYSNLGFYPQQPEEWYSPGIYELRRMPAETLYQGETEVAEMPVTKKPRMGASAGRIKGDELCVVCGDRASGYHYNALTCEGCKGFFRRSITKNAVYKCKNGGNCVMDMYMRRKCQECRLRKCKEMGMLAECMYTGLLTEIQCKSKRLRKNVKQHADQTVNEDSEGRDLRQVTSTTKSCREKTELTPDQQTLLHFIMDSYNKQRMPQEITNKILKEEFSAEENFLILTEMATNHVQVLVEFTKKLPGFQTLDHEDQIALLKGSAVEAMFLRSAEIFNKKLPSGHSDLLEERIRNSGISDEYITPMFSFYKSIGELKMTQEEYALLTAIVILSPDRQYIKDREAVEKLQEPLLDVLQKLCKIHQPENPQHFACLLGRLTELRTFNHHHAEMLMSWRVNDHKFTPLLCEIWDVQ
In short: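 Cells (human HepG2) carry transiently transfected cis-promoter reporter transcription units. Compounds are incubated 24 h, total RNA is reverse-transcribed and amplified, and labelled fragments are resolved by capillary electrophoresis. Curves use DMSO as baseline.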

[13] = ATG_GRE_CIS: Attagene CIS-FACTORIAL HepG2 Assay for human Glucocorticoid Response Elements (GRE) (AID 2282947); details: HepG2 GRE cis-reporter, Attagene multiplex mRNA; actives raise or lower the signal
In short: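 Assay uses human hepatoma HepG2 cells transfected with cis-promoter reporter units, exposed 24 h. mRNA from reporters detected by RT-PCR plus capillary electrophoresis; DMSO serves as negative control and baseline.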

[14] = ATG_M_32_CIS: Attagene CIS-FACTORIAL HepG2 Assay for M32 Transcription Factor (Internal Marker) (AID 2282949); details: HepG2 Attagene cis-factorial M32 reporter, mRNA; actives raise or lower the signal;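 further: background control marker of the multiplexed CIS panel rather than a real target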
In short: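 Following 24 h chemical exposure of HepG2 cells transiently expressing cis-promoter reporter constructs, reporter transcript levels were determined by RT-PCR with fluorescent labelling and capillary electrophoresis, then fitted bidirectionally against DMSO.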

[15] = target: Hypoxia-inducible factor 1-alpha (Homo sapiens) (UniProt Q16665); assay: ATG_HIF1a_CIS: Attagene CIS-FACTORIAL HepG2 Assay for human Hypoxia Inducible Factor 1 (HIF1A) (AID 2282951); details: HepG2 Attagene cis-factorial HIF1a reporter transcription; actives raise or lower the signal
Sequence of Hypoxia-inducible factor 1-alpha (Homo sapiens) (Q16665 whole entry, looked up): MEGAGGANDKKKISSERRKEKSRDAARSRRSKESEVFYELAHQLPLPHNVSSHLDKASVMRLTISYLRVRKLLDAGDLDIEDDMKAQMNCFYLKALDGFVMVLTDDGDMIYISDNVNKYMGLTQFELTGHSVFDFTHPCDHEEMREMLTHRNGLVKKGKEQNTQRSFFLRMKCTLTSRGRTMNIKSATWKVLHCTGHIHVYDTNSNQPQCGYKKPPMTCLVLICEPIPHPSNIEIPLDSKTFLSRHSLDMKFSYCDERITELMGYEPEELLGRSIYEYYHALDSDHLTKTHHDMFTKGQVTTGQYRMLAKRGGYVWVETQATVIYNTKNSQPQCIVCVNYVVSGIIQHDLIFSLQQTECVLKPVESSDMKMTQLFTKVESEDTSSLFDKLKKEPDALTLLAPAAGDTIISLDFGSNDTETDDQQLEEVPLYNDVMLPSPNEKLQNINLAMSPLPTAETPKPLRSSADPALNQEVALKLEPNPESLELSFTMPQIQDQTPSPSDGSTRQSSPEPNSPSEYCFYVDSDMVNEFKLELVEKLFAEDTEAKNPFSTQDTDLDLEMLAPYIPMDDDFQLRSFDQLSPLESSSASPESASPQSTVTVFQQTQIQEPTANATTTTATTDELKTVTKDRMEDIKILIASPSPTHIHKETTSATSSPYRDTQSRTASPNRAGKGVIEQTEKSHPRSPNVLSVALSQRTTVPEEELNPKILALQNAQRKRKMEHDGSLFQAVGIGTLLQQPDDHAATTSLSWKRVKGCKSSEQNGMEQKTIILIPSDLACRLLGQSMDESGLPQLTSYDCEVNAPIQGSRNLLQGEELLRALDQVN
In short: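 Activity is fitted in both directions relative to DMSO. Reporter transcripts are read by RT-PCR, fluorescent primer extension and capillary electrophoresis after 24 h chemical treatment. The cells are HepG2 carrying transiently transfected cis-element-driven reporter units responding to endogenous factors.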

[16] = target: Hepatocyte nuclear factor 6 (Homo sapiens) (UniProt Q9UBC0); assay: ATG_HNF6_CIS: Attagene CIS-FACTORIAL HepG2 Assay for human Hepatocyte Nuclear Factor 6 (HNF6) (AID 2282952); details: HepG2 Attagene cis-factorial HNF6 reporter transcription; actives raise or lower the signal
Sequence of Hepatocyte nuclear factor 6 (Homo sapiens) (Q9UBC0 whole entry, looked up, the tested form may be a part): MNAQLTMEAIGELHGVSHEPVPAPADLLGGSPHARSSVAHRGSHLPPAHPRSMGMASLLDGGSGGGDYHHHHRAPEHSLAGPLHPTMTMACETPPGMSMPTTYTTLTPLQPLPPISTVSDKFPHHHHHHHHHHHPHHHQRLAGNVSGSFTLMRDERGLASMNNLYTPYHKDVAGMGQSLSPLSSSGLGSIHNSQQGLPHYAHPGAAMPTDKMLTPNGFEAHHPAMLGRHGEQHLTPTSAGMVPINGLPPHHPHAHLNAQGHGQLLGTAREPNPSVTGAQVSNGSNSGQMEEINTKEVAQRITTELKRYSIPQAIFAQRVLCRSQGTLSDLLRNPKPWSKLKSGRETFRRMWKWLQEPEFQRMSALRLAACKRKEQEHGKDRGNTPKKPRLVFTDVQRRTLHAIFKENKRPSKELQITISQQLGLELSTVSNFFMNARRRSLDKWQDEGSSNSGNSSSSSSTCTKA
In short: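 Reporter mRNA induction or loss in HepG2 after 24 h exposure; transient cis-MRTU transfection; fragments quantified by capillary electrophoresis; bidirectional analysis, DMSO as negative control.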

[17] = ATG_MRE_CIS: Attagene CIS-FACTORIAL HepG2 Assay for human Metal Responsive Element (MRE) (AID 2282954); details: HepG2 MRE cis-reporter transcription, Attagene multiplex; actives raise or lower the signal
In short: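 After a 24 h chemical exposure, transiently transfected HepG2 cells yield RNA whose reporter sequences are amplified, FAM-labelled and sized by capillary electrophoresis. Curves are fitted bidirectionally relative to DMSO.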

[18] = ATG_ISRE_CIS: Attagene CIS-FACTORIAL HepG2 Assay for human Interferon Regulatory Factor 1 (IRF1) binding to an Interferon-Stimulated Response Element (ISRE) (AID 2282948); details: HepG2 ISRE cis-reporter (Attagene), mRNA transcription readout; actives raise or lower the signal
In short: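 Transfected HepG2 (multiple reporter transcription units, cis elements) dosed 24 h. RNA → oligo(dT) RT → PCR → 6-FAM primer extension → HpaI → CE. DMSO = negative control/baseline.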

[19] = ATG_M_06_CIS: Attagene CIS-FACTORIAL HepG2 Assay for M06 Transcription Factor (Internal Marker) (AID 2282950); details: HepG2 Attagene CIS-FACTORIAL M06 internal marker reporter; actives raise or lower the signal
In short: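 Cells (HepG2, transiently carrying cis-driven reporter units) receive chemical for 24 h before RNA isolation. Reporter cDNA is PCR-amplified, FAM-labelled by primer extension, HpaI-digested and sized on a capillary analyser.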

[20] = target: Heat shock factor protein 1 (Homo sapiens) (UniProt Q00613); assay: ATG_HSE_CIS: Attagene CIS-FACTORIAL HepG2 Assay for human Heat Shock Transcription Factor 1 (HSE) (AID 2282953); details: HepG2 HSE cis-reporter, Attagene RNA transcription; actives raise or lower the signal
Sequence of Heat shock factor protein 1 (Homo sapiens) (Q00613 whole entry, looked up): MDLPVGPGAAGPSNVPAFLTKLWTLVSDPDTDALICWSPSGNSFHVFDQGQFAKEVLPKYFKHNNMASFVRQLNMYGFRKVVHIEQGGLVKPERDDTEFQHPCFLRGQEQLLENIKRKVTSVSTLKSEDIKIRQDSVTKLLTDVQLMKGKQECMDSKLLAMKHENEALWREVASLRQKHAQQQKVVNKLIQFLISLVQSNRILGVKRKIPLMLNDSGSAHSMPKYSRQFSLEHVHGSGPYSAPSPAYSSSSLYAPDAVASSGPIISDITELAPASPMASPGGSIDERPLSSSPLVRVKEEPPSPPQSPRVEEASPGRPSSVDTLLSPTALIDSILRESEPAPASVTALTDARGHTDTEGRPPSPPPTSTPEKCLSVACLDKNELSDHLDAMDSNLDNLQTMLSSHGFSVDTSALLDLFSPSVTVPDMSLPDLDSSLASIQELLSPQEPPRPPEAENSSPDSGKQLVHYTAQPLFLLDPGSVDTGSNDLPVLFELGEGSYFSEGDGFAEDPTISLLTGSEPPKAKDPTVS
In short: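 Liver-derived HepG2 cells carry transiently introduced multiple reporter units governed by cis promoters. Reporter RNA measured 24 h post-dose through reverse transcription, PCR amplification, fluorescent labelling and capillary electrophoresis, normalised to DMSO.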

Measured: AC50

COc1nn(CSP(=S)(OC)OC)c(=O)s1
active: [6] 24.8 µM
not listed: [18] | [19] | [20]
inactive: all other assays above

CNC(=O)/C=C(\C)OP(=O)(OC)OC
not listed: [19] | [20]
inactive: all other assays above

O=S(=O)(O)C(F)(F)C(F)(F)C(F)(F)C(F)(F)C(F)(F)C(F)(F)C(F)(F)C(F)(F)F
active: [1] 128 µM and 48.9 µM | [2] 134 µM | [4] 102 µM | [5] 153 µM | [7] 56.1 µM and 233 µM | [9] 143 µM and 58.9 µM and 223 µM | [10] 44.4 µM | [14] 53.6 µM | [15] 84 µM | [16] 24.7 µM and 208 µM and 272 µM
inactive: [1] | [2] | [3] | [4] | [5] | [7] | [8] | [9] | [10] | [11] | [14] | [15] | [16] | [17]

N#Cc1c(Cl)c(Cl)c(Cl)c(C#N)c1Cl
not listed: [19] | [20]
inactive: all other assays above

CCOc1nc(NC)nc(NC(=O)NS(=O)(=O)c2ccccc2C(=O)OC)n1
not listed: [18]
inactive: all other assays above

Cc1cc(C)nc(NC(=O)NS(=O)(=O)c2ccccc2C(=O)OC2COC2)n1
active: [4] 79 µM | [6] 71 µM | [17] 80.5 µM
not listed: [19] | [20]
inactive: all other assays above

ClC1C(Cl)C(Cl)C(Cl)C(Cl)C1Cl (centres undefined)
active: [2] 100 µM and 69.6 µM | [7] 8.89 µM | [17] 17.1 µM and 100 µM and 33.7 µM
inactive: [1] | [2] | [3] | [4] | [5] | [7] | [8] | [9] | [10] | [11] | [12] | [14] | [15] | [16] | [17]

CNC(=O)Oc1cccc(N=CN(C)C)c1
active: [6] 91.4 µM | [9] 70.8 µM | [10] 33.6 µM | [17] 72.1 µM
not listed: [13] | [18] | [20]
inactive: all other assays above

CCN(CC)C(=O)SCc1ccc(Cl)cc1
active: [4] 23.5 µM | [17] 65.9 µM
not listed: [18] | [19] | [20]
inactive: all other assays above

Oc1ccc(Cl)cc1Cc1ccccc1
inactive: [1] | [2] | [3] | [4] | [5] | [7] | [8] | [9] | [10] | [11] | [13] | [14] | [15] | [16] | [17]
active: [2] 11.1 µM | [4] 14.9 µM | [7] 16.3 µM | [9] 20.4 µM | [10] 20.2 µM | [11] 16.4 µM | [17] 16 µM

O=S1OCC2C(CO1)C1(Cl)C(Cl)=C(Cl)C2(Cl)C1(Cl)Cl (centres undefined)
active: [6] 1.72 µM
not listed: [19] | [20]
inactive: all other assays above

OCCOc1ccccc1
not listed: [19] | [20]
inactive: all other assays above
